Source: PubChem BioAssay (several laboratories)
Hck Nef HTS: blocks Nef-activated human Hck kinase; P08631; Recombinant Hck-YEEI plus Nef, Z-Lyte FRET kinase assay; inhibition, % at 20 µM; hit rate 0.68% among 220,000;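 active = Hck-Nef kinase inhibition above about 50%, limit read from the data; inactive = inhibition below that limit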
Target sequence (P08631 whole entry, looked up): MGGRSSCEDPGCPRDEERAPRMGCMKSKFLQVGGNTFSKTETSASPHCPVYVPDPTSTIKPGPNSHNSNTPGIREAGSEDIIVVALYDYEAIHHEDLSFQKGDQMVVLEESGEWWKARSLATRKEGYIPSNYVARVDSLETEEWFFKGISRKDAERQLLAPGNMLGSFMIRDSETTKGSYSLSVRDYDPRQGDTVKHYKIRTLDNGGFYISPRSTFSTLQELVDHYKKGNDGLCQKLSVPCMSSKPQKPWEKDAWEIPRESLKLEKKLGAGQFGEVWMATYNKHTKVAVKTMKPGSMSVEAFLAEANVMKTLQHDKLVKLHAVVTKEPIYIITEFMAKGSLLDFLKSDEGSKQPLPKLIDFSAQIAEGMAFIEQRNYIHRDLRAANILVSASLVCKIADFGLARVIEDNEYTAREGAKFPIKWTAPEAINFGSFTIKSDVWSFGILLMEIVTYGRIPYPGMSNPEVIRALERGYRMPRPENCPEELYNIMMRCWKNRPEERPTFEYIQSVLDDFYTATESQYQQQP
Mcl1-Bid inh: disrupts binding of human Mcl-1 to Bid peptide. TR-FRET Mcl-1/Bid-Dy647 peptide binding, 1536-well. inhibition, % at 21.7 µM. hit rate 0.97% among 220,000;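 active = compounds that cut the binding signal by more than half at the single screening dose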;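 also: His-tagged Mcl-1 with europium anti-His antibody binding Bid BH3 peptide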
Pf gametocyte: inhibitors of late stage P. falciparum gametocyte viability; P. falciparum stage V gametocytes, ATP luminescence, 24 h; inhibition, % at 10.9 µM; hit rate 0.065% among 150,000; AID 743093;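 active = inhibition above the mean plus 3 SD of compounds within the control limits, set per campaign, cut at about 38% in these data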
Bim-Mcl-1: human Bim-Mcl-1 interaction inhibition | Bead-based flow cytometry, Bim peptide-Mcl-1 binding | AID 1009 | inhibition, % at 10 µM | Q07820 | hit rate 0.1% among 190,000; in the data active = inhibition above about 40%
14-3-3 Bad PPI: disrupts binding of bovine 14-3-3 zeta to phospho-Bad peptide; P63103; TR-FRET 14-3-3zeta/Dy647-pBad peptide displacement, 1 h; inhibition, % at 21.7 µM; hit rate 0.71% among 220,000; AID 781;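 active = inhibition above about 70%, limit read from the data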
Target sequence (P63103 whole entry, looked up): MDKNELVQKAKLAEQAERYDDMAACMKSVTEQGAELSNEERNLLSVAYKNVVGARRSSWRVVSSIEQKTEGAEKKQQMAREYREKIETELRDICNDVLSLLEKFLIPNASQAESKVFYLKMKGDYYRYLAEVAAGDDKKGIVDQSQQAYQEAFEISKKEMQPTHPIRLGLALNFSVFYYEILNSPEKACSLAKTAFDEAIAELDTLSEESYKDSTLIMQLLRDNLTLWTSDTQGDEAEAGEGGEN
Mcl1-Noxa inh: Mcl-1/Noxa interaction inhibition; Q07820; inhibition, % at 21.7 µM; hit rate 1.5% among 220,000; TR-FRET Mcl-1/Noxa peptide binding, 2 h;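 active = compounds that cut the protein-peptide binding signal by more than 50% relative to plate controls in a single-dose test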;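 also: His-tagged Mcl-1 with rhodamine Noxa BH3 peptide and terbium anti-His antibody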
Of the large screens only hits and unclear results are named; the others gave an inactive call; [ ] = remark or other dose. Sampled rows, rich in hits. Any-hit rate of the full collection: about 2.9%.

CCS(=O)(=O)N1CCN(C(=O)CC(C)C)CC1	none
C#CCn1c(S(=O)(=O)Cc2ccc(F)cc2)nc(-c2ccccc2)c1-c1ccccc1	none (no result: Pf gametocyte)
CC(C)NC(=O)C(OC(=O)c1ccccc1)C(OC(=O)c1ccccc1)C(=O)O (centres undefined)	14-3-3 Bad PPI 70.2 (no result: Pf gametocyte)
COc1cccc(CNc2ccc(F)c(Cl)c2)c1	14-3-3 Bad PPI 78 (no result: Pf gametocyte)
COc1cc(/C=N/O)ccc1Oc1ccc([N+](=O)[O-])cc1[N+](=O)[O-]	none
COc1ccc(C(=O)Nc2nc3cc4c(cc3s2)OCO4)c(OC)c1	Mcl1-Bid inh 51.0, Mcl1-Noxa inh 51.6 (no result: Bim-Mcl-1)
CCOC(=O)C1(Cc2ccc(Cl)cc2)CCN(C(=O)C2CCCO2)CC1 (centres undefined)	none
CNC(=O)c1cc2c(=O)n3cc(C)ccc3nc2n(C(C)C)c1=N	Hck Nef HTS 170.9
COCCn1c(SCC(=O)N2CCCc3ccccc32)nc2cccnc21	none (no result: Pf gametocyte)
O=C(CNc1ccccc1)NNC1=NCCC1	14-3-3 Bad PPI 89
CSc1c(CC(=O)NCCCO)n(Cc2ccccc2)c2ccccc12	none (no result: Hck Nef HTS, Mcl1-Bid inh, Bim-Mcl-1, 14-3-3 Bad PPI, Mcl1-Noxa inh)
O=C(CNc1ccc2ccccc2c1)NNC1=NCCC1	none
NNC(=S)Nc1cc(S(=O)(=O)N2CCOCC2)ccc1N1CCOCC1	14-3-3 Bad PPI 94
Cc1ccc(C)c(NS(=O)(=O)c2ccc3[nH]c(=O)oc3c2)c1	Mcl1-Noxa inh 58.8
O=C(CSc1nnc(SCc2ccc(Cl)cc2)s1)N/N=C/c1c[nH]c2ccccc12	Mcl1-Bid inh 92, 14-3-3 Bad PPI 90[fluorescence artefact?], Mcl1-Noxa inh 65 (no result: Pf gametocyte)
CC1OC(Oc2c(-c3cc(O)c(O)c(O)c3)oc3cc(O)cc(O)c3c2=O)C(O)C(O)C1O (centres undefined)	none (no result: Pf gametocyte, Bim-Mcl-1)
O=C(CN1CCCCC1)Nc1ccc(N2CCCCCC2)cc1	Mcl1-Noxa inh 67
Cc1ccc(C(=O)CN(C(=O)c2ccc(Cl)c(Cl)c2)N2C(=O)C3C4C=CC(C4)C3C2=O)cc1 (centres undefined)	Mcl1-Bid inh 80 (no result: Mcl1-Noxa inh)
COc1ccc(NC(=O)N(C)C[C@H]2Oc3c(NC(=O)Nc4ccccc4)cccc3C(=O)N([C@H](C)CO)C[C@@H]2C)cc1	none (no result: Hck Nef HTS, Mcl1-Bid inh, Bim-Mcl-1, 14-3-3 Bad PPI, Mcl1-Noxa inh)
O=C(Cc1cccs1)Nc1nnc(SCc2cccc3ccccc23)s1	Mcl1-Noxa inh 68.4
O=C(Nc1ccccc1)c1nc2ccccc2s1	none
Cc1cccc(N2C(S)=C(C#N)C(=O)NC2c2ccco2)c1 (centres undefined)	none
C=CCn1c(=N)c(C(=O)NCCCOC)cc2c(=O)n3cc(C)ccc3nc21	Hck Nef HTS 187.3 (not shown: Pf gametocyte, 14-3-3 Bad PPI)
COc1ccc(Cl)cc1NC(=O)C(OC)c1ccccc1 (centres undefined)	14-3-3 Bad PPI 87 (no result: Pf gametocyte)
O=C1NC(=S)S/C1=C\c1coc2ccc(O)cc2c1=O	Hck Nef HTS 53 (no result: Bim-Mcl-1)
CC1(C)C(=O)Nc2ccccc2N1C(=O)Cn1ncc(Cl)c(Cl)c1=O	Mcl1-Noxa inh 58 (no result: Bim-Mcl-1)
CCC(C)[C@H](NC(=O)N1CCCCC1)C(=O)OC (some centres undefined)	none (no result: Bim-Mcl-1)
COc1ccc2nc(NC(=O)CN3CCN(C)CC3)sc2c1	none (no result: Pf gametocyte)
CCOC(=O)C1=C(O)/C(=C\c2ccc(OC)c(OC)c2)N=C1C	none (no result: Pf gametocyte)
C=C(C)COc1ccc(-c2nc(N)ncc2Oc2ccccc2OCC)c(O)c1	none
COC(=O)c1c(NC(C)=O)sc2c1CCCC2	none (no result: Pf gametocyte)
O=C(Cc1ccccc1F)Nc1ccc(Cl)nc1	none
O=CN/C=C/c1cc(O)ccc1O	Mcl1-Noxa inh 57 (no result: Pf gametocyte, Bim-Mcl-1)
CC(=O)NC(c1cccs1)c1cc([N+](=O)[O-])c2cccnc2c1O (centres undefined)	Mcl1-Noxa inh 55
Cn1c(=O)c2c(ncn2CC(=O)OCC(=O)NC(c2ccccc2)c2ccccc2)n(C)c1=O	none
NC(=O)CSc1nnc(-c2cccnc2)n1CCc1ccccc1	none
CCN(CC)c1ccc(C=Nc2ccccc2)c(O)c1	none
C=C1C(=O)[C@@]23[C@H](O)C[C@@H]4C(C)(C)CC[C@H](O)[C@]4(C)[C@@H]2C[C@H](O)[C@@H]1[C@H]3O	Mcl1-Bid inh 79.9 (no result: Pf gametocyte)
O=C(Cn1[nH]c(=O)c2ccccc2c1=O)OCC(=O)N1CCc2ccccc2C1	Mcl1-Bid inh 83.0
Cc1ccc(OCC(=O)Nc2cc(-c3nn4c(C)nnc4s3)ccc2C)cc1	none (no result: Pf gametocyte)
O=C(Nc1ccc2oc(-c3cccnc3)nc2c1)c1ccco1	none (no result: Pf gametocyte)
CCN1/C(=C\C=C2\C(=O)N(c3ccccc3)C(=S)N2C)Sc2ccccc21	Mcl1-Bid inh 78, 14-3-3 Bad PPI 95, Mcl1-Noxa inh 60
CC(C)C(c1nnnn1Cc1ccco1)N1CCN(C2CCCC2)CC1 (centres undefined)	none (no result: Pf gametocyte)
Nc1[nH]n(-c2ccccc2)c(=O)c1N=Nc1ccc2ncsc2c1	Mcl1-Noxa inh 62.5 (no result: Bim-Mcl-1)
CN(C)c1ccc(NC(=O)c2sc(SCC(=O)Nc3nccs3)nc2N)cc1	Mcl1-Noxa inh 66
COc1cc2c(cc1OC)CN(C(=S)Nc1ccccc1Cl)CC2	none
O=C(CCN1C(=O)COc2ccccc21)NCCN1CCN(c2cccc(Cl)c2)CC1	none (no result: Pf gametocyte)
COc1cccc(CN2CCNC(=O)C2CC(=O)NC2Cc3ccccc3C2)c1 (centres undefined)	none
CSc1nc2ccc3nc(NC(=O)c4ccccc4)sc3c2s1	Mcl1-Bid inh 54.8 (no result: Pf gametocyte)
C=CCNCCOCCOc1ccc(Cl)cc1C(C)(C)C	Mcl1-Bid inh 58
C/C(=N/NC(=O)CNC(=O)c1cccnc1)c1ccc([N+](=O)[O-])cc1	Mcl1-Noxa inh 72.9
C(=N\c1nc2ccccc2n1Cc1ccccc1)/c1cccs1	Mcl1-Bid inh 50.7 (no result: Pf gametocyte)
CCc1c(C)[nH]c2ccc(OC)cc2c1=S	Mcl1-Noxa inh 73.5
CCC/C(C)=N/NC(=O)c1ccccc1O	none (no result: Pf gametocyte)
Oc1ccc(/C=N/Nc2ccnc3cc(Cl)ccc23)cc1O	Mcl1-Noxa inh 95.5 (no result: Bim-Mcl-1)
O=C1C=C(O)C(n2cncn2)C(c2cc(F)ccc2F)C1 (centres undefined)	none
COc1ccc(C2(CNC(=O)c3ccco3)CCOCC2)cc1	none (no result: Pf gametocyte)
CCCc1nc2ccccc2n1Cc1ccccc1OC	none
COc1ccc(C2C(C#N)=C(N)OC3=C2C(=O)CCC3)cc1OC (centres undefined)	Mcl1-Bid inh 70
COc1ccc(C(=O)Nc2ccc(C(=O)Nc3nccs3)cc2)cc1[N+](=O)[O-]	none
CC(=O)NC(CCS(C)(=O)=O)C(=O)Nc1ccc2c(c1)OCO2 (centres undefined)	none (no result: Pf gametocyte)
NC(=O)c1cnn2c(-c3cccc(C(F)(F)F)c3)ccnc12	Mcl1-Bid inh 98.3 (no result: Bim-Mcl-1)
Cc1ccc(S(=O)(=O)NCCCN2CCOCC2)cc1C	none (no result: Pf gametocyte)
O=C(CSc1n[nH]c(=O)[nH]c1=O)Nc1ccc2c(c1)C(=O)c1ccccc1C2=O	Mcl1-Bid inh 61, Mcl1-Noxa inh 101 (no result: Bim-Mcl-1)
O=C1Cc2ccccc2C(c2ccccc2)N1 (centres undefined)	14-3-3 Bad PPI 79.2 (no result: Pf gametocyte)
CCn1c(O)c(/C=C2\C=NN=C2c2ccc(C)cc2)sc1=S	none
Cc1cc(Cl)ccc1NC(=S)NC1CCCC1	none (no result: Hck Nef HTS, Mcl1-Bid inh, Bim-Mcl-1, 14-3-3 Bad PPI, Mcl1-Noxa inh)
